# In the supplement of paper PMC10941209:
# Test system: HFF
# Assay: cell viability relative to DMSO control; higher = less cytotoxic
# Details: 1 µM; 72 h
# Procedure: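 Single-dose cytotoxicity screen of the MMV Pandemic Response Box at 1 uM on human foreskin fibroblasts (HFF), 72 h at 37 C. Viability measured by MTT (OD 550 nm) and normalised to the DMSO control (% survival).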
row,Compound,cell viability [%]
1,FC(F)(F)Oc1ccc(Nc2ccc3cccc(Cl)c3n2)cc1,56.3
2,O=C(NCc1ccccc1Cl)c1cnc2ccccc2n1,71.4
3,Oc1c(C(Nc2nc3ccccc3s2)c2ccc(OC(F)F)cc2)ccc2cccnc12 (configuration not stated),57.5
4,N=C(N)NCCCCC(=O)Nc1cc(C(F)(F)F)cc(NC(=O)c2cc(C(=O)Nc3cc(C(F)(F)F)cc(NC(=O)CCCCNC(=N)N)c3O[C@@H]3CCNC3)ncn2)c1O[C@@H]1CCNC1,57.6
5,C[C@@H](NC(=O)c1cccc(-c2cnc(-c3cc4ccccc4cn3)[nH]2)c1)c1ccc(F)cc1,74.3
6,O=C(Cn1cnc2ccccc2c1=O)Nc1ccccc1,62.8
7,COc1ccc(SCC(=O)N2c3ccccc3Sc3ccccc32)cc1,69.2
8,Nc1nnnn1CCOc1c2[nH]c3ccc(Cl)cc3c2cc2c1[nH]c1ccc(Cl)cc12,65.4
9,Cc1nc2ccc(Oc3ccccc3)cc2c2c1CCN2CCc1ccccc1,76.7
10,COc1cc(C)c2c(Oc3cccc(C(F)(F)F)c3)c(OC)cc(NC(C)CCCN)c2n1 (configuration not stated),61.2
11,Nc1nc(-c2ccccc2)nc2[nH]nc(Nc3ccc(C(F)(F)F)cc3)c12,64.3
12,O=C(Cc1ccccc1F)Nc1nc2ccccc2[nH]1,69.7
13,Nc1nc(N)c2c(Sc3ccccc3)cccc2n1,68.7
14,Cc1cc(C)n(O)c(=O)c1,68.5
15,COc1nc2ccc(Br)cc2cc1[C@@H](c1ccccc1)[C@@](O)(CCN(C)C)c1cccc2ccccc12,72.3
16,c1cc(CN2CCCNCCNCCCNCC2)ccc1CN1CCCNCCNCCCNCC1,63.9
17,N[C@@H]1CN(c2c(F)cc3c(=O)c(C(=O)O)cn([C@@H]4C[C@@H]4F)c3c2Cl)CC12CC2,60.8
18,CC(C)c1ccc(COc2cccc(-c3cc([S+](C)[O-])c(C#N)c(=O)[nH]3)c2)cc1 (configuration not stated),76.9
19,C=CCN(C(=O)OCc1ccc([N+](=O)[O-])cc1)C1CCN(CC[C@](C)(CN(C)S(=O)(=O)c2ccccc2)c2ccccc2)CC1,69.6

row,Compound,cell viability [%]
1,O=C1c2cccc3cccc(c23)C(=O)N1CC1CO1 (configuration not stated),63.8
2,CN(C)c1[nH]c(=O)ncc1F,72
3,COc1ccc(-n2cnc3cc(NCc4ccco4)ccc32)cc1,52
4,CC[C@H]1OC(=O)[C@H](C)[C@@H](O[C@H]2C[C@@](C)(OC)[C@@H](O)[C@H](C)O2)[C@H](C)[C@@H](O[C@@H]2O[C@H](C)C[C@H](N(C)C)[C@H]2O)[C@](C)(O)C[C@@H](C)C(=O)[C@H](C)[C@@H](O)[C@]1(C)O,71.6
5,CCOC(=O)Nc1cc(NC(C)CC(C)CN(CC)CC)c2nc(-c3ccccc3)c(-c3ccccc3)nc2n1 (configuration not stated),78.5
6,CCc1nc2ccccn2c1C(=O)NCc1ccccc1,66.8
7,CC(=O)N1c2ccccc2NC2=C(C(=O)CC(C)(C)C2)C1c1ccc(OCc2ccccc2)cc1 (configuration not stated),70.4
8,CC(=O)N1CCN(c2ccc(OCC3COC(Cn4ccnc4)(c4ccc(Cl)cc4Cl)O3)cc2)CC1 (configuration not stated),62.9
9,CC(=O)Oc1ccccc1C(=O)Nc1ncc([N+](=O)[O-])s1,62.8
10,NC[C@H]1O[C@H](O[C@H]2[C@H](O)[C@@H](O[C@H]3O[C@H](CO)[C@@H](O)[C@H](N)[C@H]3O)[C@H](N)C[C@@H]2N)[C@H](N)C[C@@H]1O,68.2
11,O=C(O)c1sccc1S(=O)(=O)n1ccc2cc(Br)ccc21,65.1
12,CCCCc1ccc(-c2cc(C(=O)O)cc(-c3ccc(Cl)cc3)n2)cc1,68.9
13,Cc1c(CN(C)C(=O)/C=C/c2cnc3c(c2)C(C)(C)C(=O)N3)oc2ccccc12,63.6
14,Cc1c(F)cccc1NC(=O)Nc1ccc(Cl)c(S(=O)(=O)[C@H]2CCCNC2)c1O,60.8
15,CCCCCCC1c2ccc(O)cc2Oc2cc(O)ccc21,72.2
16,COc1ccc(NC(=O)c2cc3ccccn3n2)cc1,62.2
17,CC(C)(C)c1ccc(OCCn2nc(C(=O)O)c3ccccc3c2=O)cc1,70
18,CCCNc1ccc(S(=O)(=O)Nc2cc(C)on2)cc1,69.3
